RGS12 GoLoco inh – qHTS Assay for Inhibitors of RGS12 GoLoco Motif Activity (Red Fluorophore). Guanine nucleotide-binding protein G(i) subunit alpha-1 (Homo sapiens), P63096. Gai1:RGS12 GoLoco peptide FP, rhodamine, 10 min. Potency, µM (top dose mostly 61.6 µM), for the others: top-dose activity, negative = inhibition, actives largely listed as inhibitors. 230,000 tested, 0.44% active; active = well fitted inhibition curve with a large enough effect, not every such curve was filed as active; inactive = no such curve, though single readings can be large or run the other way; note: nearly all actives have a fitted effect of over 30% in size
TR SRC2 fluor cs – Total Fluorescence Counterscreen for Inhibitors of the Interaction of Thyroid Hormone Receptor and Steroid Receptor Coregulator 2. Potency, µM (top dose mostly 106 µM), for the others: top-dose fluorescence change, negative = quenching. AID 1479, 2009. TRb/SRC2 Texas Red total fluorescence interference. 280,000 tested, 0.29% active; active = well fitted curve in either direction with a large enough effect; inconclusive = small, poorly fitted or top-dose-only effect
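Flags fluorescent or light-absorbing compounds by total fluorescence, S + 2P, at 555 nm excitation and 632 nm emission. Mixture: 20 nM Texas Red SRC2 peptide, 0.6 uM human TRb LBD, 1 uM T3, 5% DMSO; compound exposure 5 h at ambient temperature.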
TRb-SRC2 inh – qHTS for Inhibitors of the Interaction of Thyroid Hormone Receptor and Steroid Receptor Coregulator 2. Thyroid hormone receptor beta (Homo sapiens), P10828. Potency, µM (doses to about 106 µM), inactives show top-dose activity change, negative = inhibition, most hits filed as inhibitors. 280,000 tested, 0.065% active. TRbeta-SRC2 peptide binding, fluorescence polarization; receptor liganded with 1 µM T3;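 note: plate controls were bound peptide for no effect and peptide without receptor for full effect; nearly all actives have a fitted effect of over 50% in size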
Target sequence (P10828 whole entry, looked up): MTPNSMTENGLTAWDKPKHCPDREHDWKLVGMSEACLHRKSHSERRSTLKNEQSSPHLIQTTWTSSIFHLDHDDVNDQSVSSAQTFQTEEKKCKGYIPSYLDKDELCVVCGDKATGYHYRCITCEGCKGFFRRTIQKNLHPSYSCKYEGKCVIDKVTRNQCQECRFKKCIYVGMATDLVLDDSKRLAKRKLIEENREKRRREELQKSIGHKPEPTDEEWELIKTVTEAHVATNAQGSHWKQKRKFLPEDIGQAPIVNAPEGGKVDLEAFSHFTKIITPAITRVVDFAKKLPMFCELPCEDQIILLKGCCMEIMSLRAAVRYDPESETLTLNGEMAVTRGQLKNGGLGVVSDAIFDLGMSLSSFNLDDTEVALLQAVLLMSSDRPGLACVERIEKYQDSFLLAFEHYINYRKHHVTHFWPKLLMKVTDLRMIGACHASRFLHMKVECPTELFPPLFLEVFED
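Assay buffer: 20 mM Tris-HCl, 100 mM NaCl, 10% glycerol, 1 mM EDTA, 0.01% NP-40, 1 mM DTT, 1 uM T3, 5% DMSO; TRb LBD 0.6 uM, Texas Red SRC2 20 nM; FP after 5 hr.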
Tau fluor counter – Counterscreen qHTS for Inhibitors of Tau Fibril Formation, Fluorescence Polarization; tau K18 P301L Alexa594 fluorescence, heparin fibrillization; Potency, µM (series often up to 57.7 µM), for inactives: top-dose activity change, negative = decrease; 280,000 tested, 0.93% active; note: nearly all actives have a fitted effect of over 55% in size
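Human K18 P301L tau (15 uM unlabeled plus 0.24 uM Alexa 594-labeled, final) in 100 mM sodium acetate pH 7 was mixed with compound and 20 uM heparin and incubated 6 hr at 37 C.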
Tau ThT inhib – qHTS for Inhibitors of Tau Fibril Formation, Thioflavin T Binding; Microtubule-associated protein tau (Homo sapiens), P10636; recombinant tau K18 P301L, heparin-induced fibrillization, ThT fluorescence; Potency, µM (top dose mostly 57.4 µM), inactives show top-dose activity, negative = inhibition, hits mostly inhibitors; 270,000 tested, 2.1% active; AID 1460, 2008; note: nearly all actives have a fitted effect of over 55% in size
Target sequence (P10636 561-689 P618L limits assumed): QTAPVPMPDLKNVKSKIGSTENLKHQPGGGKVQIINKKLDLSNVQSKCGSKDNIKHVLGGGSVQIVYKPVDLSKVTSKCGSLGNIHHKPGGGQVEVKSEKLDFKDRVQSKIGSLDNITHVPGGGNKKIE
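Tau K18 P301L fragment (15 uM unlabeled plus 0.24 uM Alexa 594-labeled) in 100 mM sodium acetate pH 7 with compound, fibrillization induced by 20 uM heparin for 6 hr at 37 C. Thioflavin T (30 uM) added, fluorescence read after 1 hr (ex 450, em 510 nm).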
Tau FP inhib – qHTS for Inhibitors of Tau Fibril Formation, Fluorescence Polarization; Microtubule-associated protein tau (Homo sapiens), P10636; K18 P301L tau heparin fibrillization, Alexa594 FP, 6 h; 280,000 tested, 0.39% active; Potency, µM (top dose mostly 57.7 µM), for inactives: top-dose activity, negative = inhibition, most hits filed as inhibitors; note: nearly all actives have a fitted effect of over 55% in size
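Heparin (20 uM) drove fibril formation of recombinant tau K18 P301L, 15 uM unlabeled with 0.24 uM Alexa 594 label, for 6 hr at 37 C in 100 mM sodium acetate pH 7. Fluorescence polarization (555/632 nm) read 1 hr after 30 uM ThT.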
The depositor's hits bear a star; u = inconclusive; x = no result shown; [ ] = remark or other dose. An excerpt weighted towards active compounds, which were near 3.2% of everything screened. Unless noted, calls come from the whole dose curve; as a rule, active = well fitted curve in the direction sought with a large enough effect; inconclusive = small, poorly fitted or top-dose-only effect, or another doubt; inactive = no such curve, though single readings can be large; an effect the other way counts as inactive or inconclusive. Unless noted, % is set by controls: 0 for no effect and ±100 for the full control effect; potency is the fitted concentration of half-maximal effect.

SMILES	RGS12 GoLoco inh	TR SRC2 fluor cs	TRb-SRC2 inh	Tau fluor counter	Tau ThT inhib	Tau FP inhib
Cc1ccc(NC(=O)C(Cc2c[nH]c3ccccc23)NC(=O)OCC(C)C)cc1 (configuration not stated)	x	3%	-4%	20µM*[quencher]	-14%	2%
NCCCCCCCCCCCC(=O)O	x	-6%[201 µM]	3%[201 µM]	x	x	x
O=C1c2ccccc2-c2n[nH]c(=O)c3ccc(N4CCCCC4)c1c23	8%	-9%	5%	u	14µM*	-3%
Cc1ccc(-n2nnnc2C(Cl)(Cl)c2nnnn2-c2ccc(C)cc2)cc1	-3%	0%	-2%	-19%	8.9µM*	16µM*
CC(=O)OCCCNc1cc(Sc2ccc(Cl)cc2)c2nonc2c1[N+](=O)[O-]	0%	7%	-1%	u	8.9µM*	u
Cc1ccc(N2C(N)=C(C#N)C(c3cccs3)C3=C2CC(C)(C)CC3=O)cc1 (configuration not stated)	138%	0%	3%	-25%	25µM*	-18%
Cc1ccc(NC(=O)Cn2c(C)cc(C)c(C#N)c2=O)c(Cl)c1	0%	0%	-6%	-5%	-3%	0%
Nc1nc(-c2ccc(Br)s2)c(Br)s1	12%	-2%	-4%	14µM*[quencher]	u	-1%
Cc1cccc(N2C(S)=C(C#N)C(=O)NC23CCCCC3)c1	-14%	-2%	2%	-25%	32µM*	u
COc1cc(OC)c(NC(=O)N2CCN3CCCCC3C2)cc1Cl (configuration not stated)	x	-2%	4%	2%	4%	1%
CC(C)N1CCN(c2ccc(OC[C@@H]3CO[C@@](Cn4cncn4)(c4ccc(Cl)cc4Cl)O3)cc2)CC1	-8%[21.6 µM]	0%[53 µM]	-2%[53 µM]	x	x	x
CCOc1ccc(C(=O)Nc2ccc3oc(-c4ccc(C)cc4C)nc3c2)cc1Br	x	-1%	-4%	-15%	u	-12%
CCCCCCCCCCCCCO	x	-1%[201 µM]	4%[201 µM]	x	x	x
CC(=O)c1ccc(C(=O)Nc2ccc(N3CCOCC3)cc2)cc1	6%	-12%	-6%	-22%	2.2µM*	-16%
CC(C)(C)c1cc(/C=C(\C#N)C(N)=S)cc(C(C)(C)C)c1O	104%	-2%	8%	u	u	3%
N#C/C(=C\Nc1ccc2c(c1)OCCO2)c1nc(-c2ccccc2)cs1	21%	1%	2%	-23%	0%	2%
c1cc(-c2cccs2)nc(-c2cccs2)c1	0%	0%	6%	-25%	u	u
COc1ccc(OC)c(-c2noc(N3CCN(c4cccc(C(F)(F)F)c4)CC3)n2)c1	x	5%	4%	-23%	u	3%
O=C(Nc1ccc(F)cc1)C(=O)c1c(O)[nH]c2ccc([N+](=O)[O-])cc12	-9%	-5%	-5%	-27%	16µM*	2%
Oc1ccc(/C=N\Nc2nncc(-c3ccccc3)n2)cc1	12%	-3%	1%	u	x	6%
CCCNS(=O)(=O)c1ccc2nc(NC(=O)c3ccc(F)cc3)sc2c1	x	-2%	-1%	-26%	28µM*	u
CCN(CCO)c1ccc(N=Nc2cc(C)[nH]n2)cc1	18%	-3%	6%	-15%	10µM*	12%
N#C/C(=C\c1ccccc1)c1nc(-c2cc3c(ccc4ccccc43)oc2=O)cs1	x	0.28µM*[quencher]	-29%[53 µM]	-13%	2%	u
N#C/C(=N\Nc1cccc([N+](=O)[O-])c1)C(=O)c1ccc(Br)cc1	16%	-10%	-2%	u	10µM*	14%
O=C(N/N=C/c1ccccc1Cl)c1nc2ccc([N+](=O)[O-])cc2c(=O)[nH]1	11%	-3%	8%	u	10µM*	1%
SMILES	RGS12 GoLoco inh	TR SRC2 fluor cs	TRb-SRC2 inh	Tau fluor counter	Tau ThT inhib	Tau FP inhib
O=C(O)c1cccc(S(=O)(=O)Nc2ccc([N+](=O)[O-])cc2O)c1	2%	-3%	3%	-24%	-25%	u
Cc1ccc(CNC(=O)CCCN2C(=O)c3cccnc3Oc3ccc(Cl)cc32)cc1	x	18µM*[quencher]	-9%	-2%	2%	3%
CCOC(=O)c1ccc(N2C(=O)c3[nH]nc(-c4ccccc4)c3C2c2ccc(CC)cc2)cc1 (configuration not stated)	x	-1%	2%	u	-8%	u
O=C(OCC(=O)c1c[nH]c2ccccc12)c1ccc([N+](=O)[O-])s1	13%	-4%	-1%	-10%	-4%	-13%
CCOC(=O)Cc1c(C)c2ccc(N(CC)CC)cc2oc1=O	x	-8%	u	-29%	14µM*	u
c1ccc(Nc2nc(-c3ccccn3)cs2)cc1	2%	-3%	1%	u	u	5%
COc1ccc(Cl)cc1C(=O)NCc1nnnn1-c1ccccc1	x	0%	3%	-1%	-1%	-5%
CC(=O)N1CCc2cc(CNS(=O)(=O)c3cccs3)ccc21	x	-1%	0%	-9%	-10%	-2%
CCOc1ccc(N(C)S(=O)(=O)c2ccc3[nH]cc(C(=O)NCCOC)c(=O)c3c2)cc1	-7%	-1%	1%	u	-3%	u
CCC(C)(C)C1CCC(=NNc2nc3ccccc3[nH]2)CC1 (configuration not stated)	1%	-1%	8%	u	16µM*	u
Cc1ccc(C)c(CN2C(=O)c3ccccc3S(=O)(=O)c3ccc(C(=O)N4CCc5ccccc54)cc32)c1	x	-7%	1%	-6%	-3%	-14%
O=C(Nc1ccc(Br)cc1)Nc1ccccc1F	3%	-5%	-7%	u	11%	u
CCCN(CCC)C(=O)c1cc([N+](=O)[O-])cc2c1-c1ccc([N+](=O)[O-])cc1C2=C(C#N)C#N	6%	-1%	-1%	u	32µM*	u
O=c1n(CCO)c(=O)n(CCO)c(=O)n1CCO	x	-4%[201 µM]	0%[201 µM]	x	x	x
COC(=O)C1=C(C(=O)OC)SC(=C2C(=S)C(C)(C)N(C(=O)C3CC3)c3ccccc32)S1	-12%	-6%	3%	u	2.5µM*	u
COc1cc(NS(=O)(=O)c2ccc(Nc3nc(-c4cccc([N+](=O)[O-])c4)cs3)cc2)nc(OC)n1	6%	-8%	3%	u	18µM*	u

Screening data as filed in PubChem BioAssay.
